The list shows a part of the results. The hit rate among all sequences tested is not known here.
Biological target: furin, P09958
Assay: furin cleavage Z-score vs untreated control; higher = more cleavage, active = 3.5 or more, inactive = 1 or less, 8 variable residues between constant flanks
How it was run: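 Peptides 8 residues long, fused to a cDNA oligonucleotide, were fixed to magnetic beads by the N-terminus and exposed to purified furin. The 0.01 ml reactions contained 50 mM HEPES pH 7.5 with CaCl2 and NaCl at 1:10 enzyme:substrate and ran 7.5, 15 or 30 min. For the cleavage Z-score, log counts of sequenced released DNA were compared with furin-free reactions, lowess-adjusted and scaled by median absolute deviation.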

Sequence of furin, P09958 (P09958 whole entry): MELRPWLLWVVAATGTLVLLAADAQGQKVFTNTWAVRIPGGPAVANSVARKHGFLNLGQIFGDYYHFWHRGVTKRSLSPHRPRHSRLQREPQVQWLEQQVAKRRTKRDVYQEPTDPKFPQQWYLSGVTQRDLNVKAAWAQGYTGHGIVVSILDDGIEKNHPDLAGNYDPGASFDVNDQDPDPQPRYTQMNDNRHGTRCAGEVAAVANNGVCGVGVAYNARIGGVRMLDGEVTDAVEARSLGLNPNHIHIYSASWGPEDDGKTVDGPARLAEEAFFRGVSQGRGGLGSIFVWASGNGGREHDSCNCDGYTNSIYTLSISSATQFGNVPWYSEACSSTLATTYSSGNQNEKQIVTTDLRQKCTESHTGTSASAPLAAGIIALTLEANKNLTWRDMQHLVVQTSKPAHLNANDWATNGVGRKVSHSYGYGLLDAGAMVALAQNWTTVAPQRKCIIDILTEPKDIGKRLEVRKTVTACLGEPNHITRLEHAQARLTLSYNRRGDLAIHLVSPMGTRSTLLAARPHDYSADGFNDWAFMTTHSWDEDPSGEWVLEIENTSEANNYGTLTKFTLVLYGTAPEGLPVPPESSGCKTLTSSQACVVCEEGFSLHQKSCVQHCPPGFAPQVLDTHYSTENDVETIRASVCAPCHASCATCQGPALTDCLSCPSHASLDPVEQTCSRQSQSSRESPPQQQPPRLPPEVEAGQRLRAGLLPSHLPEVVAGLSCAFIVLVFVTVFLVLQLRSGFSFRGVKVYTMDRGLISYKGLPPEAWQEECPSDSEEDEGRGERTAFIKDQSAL

| Sequence | furin cleavage Z-score (7.5 min) | furin cleavage Z-score (15 min) | furin cleavage Z-score (30 min) |
| --- | --- | --- | --- |
| CANKRRGGTAAGNASASA [WN5] | -0.513 (inactive) | -0.365 (inactive) | 0.516 (inactive) |
| CARKRRTATYAGNASASA [FS-2977] | 4.55 (active) | 6.85 (active) | 6.75 (active) |
| CARKHPDATYAGNASASA [HC454] | -0.794 (inactive) | -0.15 (inactive) | -3 (inactive) |
| CARKRRCSLSAGNASASA [FS-1829] | 4.81 (active) | 7.32 (active) | 6.54 (active) |
| CARKRRGGPSAGNASASA [FS-2564] | 3.55 (active) | 5.66 (active) | 4.4 (active) |
| CATDVVCCSMAGNASASA [HC2118] | 1.2 | 0.0514 (inactive) | -0.681 (inactive) |
| CAFIPVENLEAGNASASA [HC758] | -2.14 (inactive) | -0.887 (inactive) | -1.28 (inactive) |
| CAMEECSVHLAGNASASA [HC1730] | -0.159 (inactive) | -0.406 (inactive) | 0.608 (inactive) |
| CAMDYRGRRKAGNASASA [FS-1544] | -0.964 (inactive) | -0.642 (inactive) | 0.39 (inactive) |
| CAEPHRRRRKAGNASASA [FS-415] | 4.43 (active) | 5.99 (active) | 6.78 (active) |
| CACRRRRRRKAGNASASA [FS-583] | 7.53 (active) | 8.14 (active) | 6.13 (active) |
| CARRRRKQRKAGNASASA [FS-2791] | 2.34 | 4.43 (active) | 4.61 (active) |
| CARQGRSGQKAGNASASA [FS-2063] | -0.381 (inactive) | 0.885 (inactive) | -0.813 (inactive) |
| CAEPLRKKKKAGNASASA [FS-1320] | -0.899 (inactive) | -0.615 (inactive) | -0.879 (inactive) |
| CAEPRRSRRKAGNASASA [FS-23] | 3.35 | 6.04 (active) | 5.36 (active) |
| CAVYHGAGTRAGNASASA [HC701] | -1.21 (inactive) | -0.779 (inactive) | -0.813 (inactive) |
| CALLMCAVHPAGNASASA [HC598] | -0.584 (inactive) | -1.05 (inactive) | -0.438 (inactive) |
| CALERRSVYTAGNASASA [FS-1986] | -0.7 (inactive) | 0.537 (inactive) | -0.997 (inactive) |
| CAKTPCSGSWAGNASASA [HC1834] | -1.42 (inactive) | -1.89 (inactive) | -1.1 (inactive) |
| CAQREVPCHRAGNASASA [HC2442] | 1.83 | 1.74 | 0.0102 (inactive) |
| CALMRRRRRKAGNASASA [FS-1599] | 8.11 (active) | 10.6 (active) | 8.59 (active) |
| CAWTVYHGAGAGNASASA [HC700] | -0.0993 (inactive) | 1.58 | 1.31 |
